Screens as filed in PubChem.
RmlCD inh mix: inhibitors of RmlC and RmlD coupled enzymes | RmlC/RmlD coupled enzyme inhibition, 384-well mixture HTS | inhibition, % at 5.5 µM | 110,000 compounds, 0.39% hits | AID 1532; in the data active means inhibition above about 30%, passing the limit was not always enough
HIV RNase H inh: inhibitors of HIV-1 reverse transcriptase RNase H; RT-RNase H RNA/DNA duplex cleavage, fluorescence; inhibition, % at 10 µM; 65,000 compounds, 1.9% hits; in the data active means inhibition above about 50%
Numbers without * were called inactive; x = no result shown; + = active, no number. The full list was thinned out, with hits kept by preference.

SMILES | RmlCD inh mix | HIV RNase H inh
CCC1OC23CCCCC2C(C#N)(C(=N)O3)C1(C#N)C#N (configuration not stated) | -4 | x
Cc1cc(=O)[nH]c(/N=C(/NC(=O)c2ccccc2)Nc2ccc3c(c2)OCCO3)n1 | x | 48
Cc1cc(C(=O)CSc2nnnn2-c2ccc(Cl)cc2)c(C)n1CC1CCCO1 (configuration not stated) | 15 | 63*
CCN(CC)CCNC(=O)c1ccc2c(=O)n(C3CCCC3)c(=S)[nH]c2c1 | -6 | x
COc1ccccc1-c1nnc2sc(C3CCCCC3)nn12 | 31 | -28
CCC(=O)c1cc2c(C)cc(=O)oc2c(C)c1OC | -4 | x
C=CCn1c(SCC(=O)Nc2nccs2)nnc1-c1cc2cccc(OC)c2o1 | 12 | 53*
COc1cc(OC)c(C2C(C#N)=C(N)OC3=C2C(=O)CC(C)C3)cc1OC (configuration not stated) | 3 | 3
CCc1ccc(N2CSC3=C(C#N)C(c4cccs4)CC(=O)N3C2)cc1 (configuration not stated) | 9 | 54*
CC(=O)c1ccc2c(c1)C1C=CCC1C(c1ccncc1)N2 (configuration not stated) | 58 | x
O=C(CSc1ncn(-c2ccccc2)n1)Nc1ccc(Br)cn1 | 0 | 55*
COc1ccc(OC)c(C(c2nnnn2CCc2ccccc2)N2CCC(C(N)=O)CC2)c1 (configuration not stated) | 3 | 7
CCC(C(=O)NC1CCCCC1)N(CC1CCCO1)C(=O)CNS(=O)(=O)c1ccc(OC)cc1 (configuration not stated) | -14 | -5
COC(=O)c1ccc(Nc2ncnc3c2cnn3-c2cccc(C)c2)cc1 | x | 60*
Cc1nnc(SCC(=O)NCc2ccc(Cl)cc2)[nH]c1=O | 8 | 1
Cc1ccc(S(=O)(=O)c2ccc(Cl)cc2)cc1S(=O)(=O)N1CCOCC1 | 4 | -2
COc1ccc(-c2nnc(N(C)C(=O)c3ccno3)s2)cc1 | 22 | x
O=C(Nc1ccc(F)cc1)Nc1nnc(-c2ccncc2)s1 | -4 | x
COC(=O)c1cc2n(n1)CCN(Cc1ccc(C)cc1)C2=O | 6 | x
O=C(CN1CCC(n2nnc3cc(C(F)(F)F)ccc32)CC1)N1CCc2ccccc21 | -9 | 8
COC(=O)Oc1c(Br)c(=O)oc2ccccc12 | 30* | -20
c1ccc(C(c2nnnn2C2CCCC2)N2CCCCCC2)nc1 (configuration not stated) | -19 | 7
CCCCOc1ccccc1NC(=O)CC1Nc2ccccc2NC1=O (configuration not stated) | -6 | 69*
COc1cc2c(C)nc3onc(-c4ccccc4)c3c2cc1OC | 6 | -2
O=c1oc2c(CN3CCOCC3)c(O)c(Cl)cc2c2c1CCCC2 | 29 | -4
SMILES | RmlCD inh mix | HIV RNase H inh
Cc1onc(-c2c(F)cccc2Cl)c1C(=O)NCCc1ccc(S(N)(=O)=O)cc1 | -17 | 54*
Cc1[nH]c2c(Cl)cccc2c1CCN | 1 | 1
CC(C)=CCCC1=CCC(/C(C)=N/NC(N)=O)CC1 (configuration not stated) | -14 | x
CCOC(=O)N1CC=C2C(C#N)=C(N)C(C#N)(C#N)[C@H](c3cccs3)C2C1 (some centres not stated) | 8 | x
Cc1cc(NCCCN(C)C)n2nc(-c3cccs3)cc2n1 | -10 | x
COc1ccc(C(=O)Nc2sc3c(c2C(=O)NCc2ccco2)CCCC3)cc1OC | 146* | x
Cc1cc(NCCN2CCOCC2)n2nc(C)c(-c3ccccc3)c2n1 | 30 | 0
Cc1ccc(-n2c(N)c(C(=O)NCc3ccco3)sc2=S)cc1 | -17 | x
COc1ccc(-n2nnnc2Sc2ccc(S(=O)(=O)N3CCOCC3)cn2)cc1 | 2 | 86*
Cc1cccc(C)c1NC(=O)CSc1nnc(-c2ccco2)c(-c2ccco2)n1 | 0 | x
CCOc1ccc2nc(NS(C)(=O)=O)sc2c1 | 1 | 55*
Cc1cccc(-n2c(SCC(=O)N3CCCC3)nc3n[nH]c(C)c3c2=N)c1 | 3 | x
O=C1CSC2N1CCNC21CCCCC1 (configuration not stated) | -8 | 8
Cc1ccc(S(=O)(=O)Nc2nncs2)cc1 | 1 | 8
COCCNc1cc(C)nc2c3c(C)cc(C)nc3nn12 | 58* | -9
COc1ccc(C2C(C(C)=O)=C(C)Nc3ncnn32)cc1OC (configuration not stated) | -16 | -6
COc1cccc(N2CCN(CC(=O)Nc3nc4c(s3)CC(C)CC4)CC2)c1 (configuration not stated) | -12 | 3
O=C1NC(c2ccc(Br)cc2)Nc2sc3c(c21)CCC3 (configuration not stated) | 38 | x
O=C(CSc1cn(CCNC(=O)c2cccs2)c2ccccc12)NCC1CCCO1 (configuration not stated) | 3 | -17
CCO/C=C1\C(=O)N(c2ccccc2)C(=O)c2ccccc21 | 186* | -10
COCCn1c(SCC(=O)N2CCCc3ccccc32)nnc1-c1ccoc1C | -4 | x
Cc1[nH]n(-c2cccc3ccccc23)c(=O)c1/C=N/c1sc2c(c1C#N)CCC2 | -19 | x
Cc1ccc(Cn2nnc(C(=O)Nc3cc(C)ccc3C)c2N)cc1 | -9 | -25
CCSc1nnc(NC(=O)c2csc3c2CCC(C)C3)s1 (configuration not stated) | 55 | 58*
CCc1cc(=O)oc2c(CN3CCCC3)c(O)c(Cl)cc12 | 90* | -5
